Measured values from PubChem BioAssay AID2417 (National Center for Advancing Translational Sciences (NCATS), 2010).
The campaign covered roughly 140,000 compounds. About 4,300 (3.1%) were called active. Inconclusive results (about 21%) are left out. The sample holds actives, similar compounds and a random draw of the others, so the mix is not that of the screen. Values without a mark were called inactive.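 How the source made its calls: active means readout at or below -70, meaning at least 70% loss of cells showing the perinucleolar compartment, a nuclear body marking cancer cells; inconclusive means readout between -30 and a set limit; inactive means the rest.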

Test: High Content Assay for Compounds that inhibit the Assembly of the Perinucleolar Compartment;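 further: plate controls were DMSO wells for no effect and camptothecin positive control wells for full effect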
Conditions: PC3M PTB-GFP, PNC prevalence imaging, 16 h; at 10 µM; hits give low values
Procedure, shortened: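 Compounds are pinned in duplicate onto adhered PC3M cells stably expressing GFP-tagged PTB and incubated 16 h at 37 C. Cells are then fixed, nuclei stained with Hoechst, and PNC-positive cells counted.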

Row | SMILES | activity change (PNC), negative = inhibition
1 | CCOC(=O)c1sc(NC(=O)COc2ncnc3ccccc23)c(C(=O)OCC)c1C | -95.9% (active)
2 | C=CCOc1ccc(/C=N/NC(=O)C(C)Sc2ccccn2)cc1OCC (configuration not stated) | 17.5%
3 | COc1ccc(OCC(=O)N2CCOCC2)cc1 | -29.5%
4 | O=C(CSc1nnc(Nc2ccccc2)s1)Nc1cccnc1Cl | -10.3%
5 | Cc1ccc(-c2nc(CS(=O)CC(=O)NC3CCCC3)c(C)o2)cc1 (configuration not stated) | -106% (active)
6 | Cc1nn(-c2ccccc2)c(C)c1/C=C/C(=O)OC(C)C(N)=O (configuration not stated) | 7.76%
7 | Cc1ccc(-c2csc(SCC(=O)Nc3cc(C)on3)n2)cc1 | 32.6%
8 | O=C(N/N=C\c1ccc(Br)cc1)c1ccc(Cn2cccn2)o1 | -11.4%
9 | O=C(O)Cc1ccc(NC(=O)c2cccs2)cc1 | -2.77%
10 | Nc1ccc(C(=O)OCC(=O)NC2CCCc3ccccc32)cc1[N+](=O)[O-] (configuration not stated) | -26.5%
11 | COc1ccc(NC(=O)Nc2ccc3nsnc3c2)cc1 | -27.5%
12 | COCCOC(=O)c1c(C)oc2cc(Br)c(OCC(N)=O)cc12 | -7.11%
13 | CC(C)n1c(NCc2c[nH]c3ccccc23)nc2ccccc21 | -100% (active)
14 | CCN(CC)c1ccc(C(=O)N/N=C(\C)c2cccc(OC)c2)cc1 | 14.7%
15 | C=CCNC(=O)c1ccccc1NC(=O)c1ccc(Cl)c(S(=O)(=O)Nc2cccc(C)c2C)c1 | -8.83%
16 | Cc1ccc(N(Cc2cc3ccccc3[nH]c2=O)C(=O)c2cccs2)cc1 | 4.02%
17 | O=C(CN1CCN(C(=O)c2cccc(F)c2)CC1)Nc1ccccc1F | 6.16%
18 | C/C=C/c1ccc(OCCOc2ccc(C=O)cc2OC)c(OC)c1 | -108% (active)
19 | CC(CC(=O)N1CCN(c2ccccc2)CC1)c1ccccc1 (configuration not stated) | -11.1%
20 | COc1ccc(C(=O)NC2(C(F)(F)F)NC(=O)N(CCCc3ccccc3)C2=O)c(OC)c1OC (configuration not stated) | -8.14%
21 | Cc1ccc(C(=O)CNc2ccc(F)cc2)cc1 | 23.7%
22 | O=C(O)CC(c1ccccc1)n1cnnn1 (configuration not stated) | 2.72%
23 | CCc1ccc(C2C(C#N)=C(N)Oc3n[nH]c(CC(=O)OC)c32)cc1 (configuration not stated) | 18.8%

Row | SMILES | activity change (PNC), negative = inhibition
24 | Cc1ccccc1C(OCCN(C)C)C1CCCCC1 (configuration not stated) | -5.25%
25 | CCO/N=C(/C)c1c(O)cc(-c2ccccc2)n(-c2ccccc2)c1=O | 36.7%
26 | CCNc1nc(NC(C)C)nc(OCCOC(=O)c2ccccc2)n1 | -100% (active)
27 | CCN(CC(=O)NC1CCS(=O)(=O)C1)S(=O)(=O)c1ccccc1 (configuration not stated) | -23.3%
28 | C=C(C)c1cccc(C(C)(C)NC(=O)NC2CCCC2)c1 | 24%
29 | CC(=O)Nc1ccc(/C(C)=N/NC(=O)CN(c2ccccc2Br)S(C)(=O)=O)cc1 | -2.45%
30 | COc1ccc(NC(=O)c2c(SC)nsc2SC)cc1 | -6.12%
31 | O=C(c1ccc(CSc2ccccc2)cc1)N1CCCCCC1 | -13.8%
32 | Cc1ccc(O)c(CNc2nc3ccccc3n2C)c1 | -1.77%
33 | CCCCC(CC(C)O)c1n[nH]c(=S)n1-c1ccccc1 (configuration not stated) | 4.51%
34 | COc1cc(/C=N\NC(=O)c2nonc2N)c(OC)cc1Br | 16.4%
35 | CCOC(=O)NN1C(=O)c2ccccc2NC1c1cccc(O)c1 (configuration not stated) | -6.12%
36 | CC(C)Oc1ccc(CC(=O)NNC(=S)Nc2ccc(Br)cc2)cc1 | -113% (active)
37 | COc1cc2c(cc1NC(=O)CN1CCN(S(=O)(=O)c3ccc(F)cc3)CC1)oc1ccccc12 | -22.6%
38 | COc1cc(C(=S)N2CCOCC2)cc(OC)c1OC(=O)c1cc([N+](=O)[O-])cc([N+](=O)[O-])c1 | 19.6%
39 | CCNS(=O)(=O)c1ccc(NC(=O)Nc2cccc(C(F)(F)F)c2)cc1 | -8.69%
40 | O=S(=O)(c1ccc(F)cc1)N1CCN(C(=S)NCc2ccco2)CC1 | 8.43%
41 | CCc1cccc(NC(=O)CCC(=O)O)c1 | -102% (active)
42 | O=C(CN1C(=O)NC2(CCCCCC2)C1=O)NCc1cccs1 | -4.41%
43 | COC(=O)c1ccc(NCC(=O)c2ccccc2)cc1 | -26.4%
44 | Cc1ccc(C(=O)OCC(=O)NCc2ccc3c(c2)OCO3)s1 | -9.27%
45 | Cc1noc(NS(=O)(=O)c2ccc(NC(=O)C34CCC(CC3)C4)cc2)c1C | -120% (active)
46 | Cn1cc([N+](=O)[O-])c(C(=O)Nc2cnn(Cc3ccc(F)cc3)c2)n1 | -17%

Row | SMILES | activity change (PNC), negative = inhibition
47 | COc1ccccc1N1CCN(CCCCOc2ccc(F)cc2)CC1 | 11%
48 | CCCCn1c(O)c(N=NC(=O)Cn2c(C(F)(F)F)nc3ccccc32)c2ccccc21 | -20%
49 | NS(=O)(=O)c1ccc(NC(=O)COC(=O)C2(c3ccc(F)cc3)CCCC2)cc1 | 50%
50 | COc1ccc(-c2nc(SCC(=O)N3CCOCC3)n[nH]2)cc1 | -17.8%
51 | Cc1ccccc1N1CCN(CCCOc2ccc3c(C)cc(=O)oc3c2)CC1 | -23.3%
52 | CCNc1ccc(C(=O)OCC(=O)N2c3ccccc3NC(=O)C2(C)C)cc1[N+](=O)[O-] | -112% (active)
53 | O=C(Nc1ccccc1Cl)O/N=C(/c1ccccc1)c1ccccn1 | -96.2% (active)
54 | O=C(Oc1ccc([N+](=O)[O-])cc1)c1ccc2ccccc2n1 | -25.3%
55 | COc1ccc(C(CC(=O)O)NC(=O)Cc2ccccc2)cc1 (configuration not stated) | -1.4%
56 | CNC(=O)CSc1nnnn1-c1ccc(C)cc1C | -10.4%
57 | CC(=O)Nc1cccc(Oc2cc(C#N)c(C#N)cc2N2CCOCC2)c1 | -107% (active)
58 | CCOC(=O)N1CCN(C(=O)C2CCN(Cc3ccc(OC)cc3OC)CC2)CC1 | 33.2%
59 | CCCCC(C(=O)OCC(=O)c1ccc(OC)cc1)N1C(=O)c2ccccc2C1=O (configuration not stated) | -100% (active)
60 | CCCCN1C(=O)CCC(C(=O)O)C1c1ccc(OC)cc1 (configuration not stated) | 36.8%
61 | N#Cc1ccccc1Sc1ccccc1C(=O)OCC(=O)NC1CCCCC1 | 33.1%
62 | CSc1ccccc1NC(=O)Cc1ccc(Br)cc1 | 27%
63 | COc1ccc(/C=C/C(=O)OCC(=O)NCc2cccs2)cc1OC | -1.51%
64 | O=S(=O)(NCCc1ccncc1)c1ccccc1 | 50.6%
65 | CCOc1ccc(C(=O)NC2CCN(C(=O)Nc3ccccc3OC)CC2)cc1 | 37.5%
66 | N#Cc1ccsc1NC(=O)CN1CCCCC1 | 8.2%
67 | Cc1ccc(C2=NN(C(=O)CSc3nc(N)cc(N)n3)C(c3ccco3)C2)cc1 (configuration not stated) | -113% (active)
68 | COC(=O)C(C)N(C#N)c1nc(C)nc(C)n1 (configuration not stated) | 10.7%
69 | CC(=O)c1c(Nc2ccccc2)sc(C(=O)c2ccccc2)c1C | 73.7%

Row | SMILES | activity change (PNC), negative = inhibition
70 | COc1ccccc1NC(=O)c1ccc2nc(N3C(=O)CCC3=O)sc2c1 | 133%
71 | Cc1cc(C)nc(N2CCN(c3ncnc4c3oc3ccccc34)CC2)n1 | -114% (active)
72 | CCOC(=O)C1=C(C)N=C2c3ccccc3C(=O)C2C1c1ccc(Br)cc1 (configuration not stated) | -24.2%
73 | Cc1ccc(S(=O)(=O)NC(C)C(=O)Nc2ccccc2C(=O)N2CCCC2)cc1 (configuration not stated) | 12.1%
74 | O=C(NCCN1CCOCC1)[C@H](Cc1ccccc1)N1C(=O)c2ccccc2C1=O | -13.4%
75 | COCCNC(=O)c1ccc(N2CCC3(CC2)OCCO3)c([N+](=O)[O-])c1 | -24.5%
76 | CC(C)n1c(C(O)c2ccccc2)nc2ccccc21 (configuration not stated) | 24.7%
77 | O=C(Nc1cccc2cccnc12)c1cccc(N2C(=O)CCC2=O)c1 | -100% (active)
78 | CC(=O)Nc1cccc(/C(C)=N/NC(=O)c2c(-c3ccccc3Cl)noc2C)c1 | -109% (active)
79 | O=C(CN1C(=O)c2cccc3cccc(c23)C1=O)N1CCCCC1 | -26%
80 | O=C(NCCCn1ccnc1)Nc1ccc(Cl)cc1Cl | -114% (active)
81 | O=C(CNS(=O)(=O)c1ccccc1)NCC(=O)OCc1ccccc1F | 26%
82 | COc1cc(NC(=O)c2ccccc2NS(=O)(=O)c2ccc(Cl)s2)cc(OC)c1 | -4.27%
83 | CO/N=C/c1ccc(N2CCN(C(=O)c3cccc(Cl)c3)CC2)c([N+](=O)[O-])c1 | 77.9%
84 | CCOC(=O)c1nnn(-c2nonc2-n2cccc2)c1CN1CCC(C(=O)OCC)CC1 | 10.9%
85 | CCCCNS(=O)(=O)c1ccc2nc(SCC(=O)Nc3cc(C)cc(C)c3)[nH]c2c1 | 35.2%
86 | Cc1cc(O)ccc1NC1=CC(=O)CC(C)(C)C1 | -15.4%
87 | COC(=O)C1=C(C)N(C)C(=S)NC1c1ccccc1 (configuration not stated) | -28.4%
88 | COc1ccc(C2CC(=O)Nc3cc(C)c(C)cc32)c(OC)c1OC (configuration not stated) | -26.4%
89 | C=CCn1c(SCc2c(C)noc2C)nc2sc3c(c2c1=O)CCC(C)C3 (configuration not stated) | -26.1%
90 | COc1ccc(S(=O)(=O)N2CCN(C(=O)c3cccs3)CC2)cc1OC | -15.3%
91 | O=C(CN1CCN(S(=O)(=O)c2ccc(F)cc2)CC1)Nc1ccccc1F | -12%
92 | Cc1cc(Cl)ccc1NC(=S)NCCCN1CCCC1=O | 13%
